Screens from PubChem BioAssay.
ssDAF-12 act: activates DAF-12 receptor from parasite S. stercoralis | AID 652126 | HEK293 ssDAF-12/GRIP1 lit1-tk-luc reporter, luminescence; % of 3 µM dafachronic acid response | 370,000 tested, 1% active | activation, % at 6.8 µM;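 active = activation above the mean over all tested compounds plus 3 SD, cut at about 0.9% in these data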;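 also: 0% = DMSO-only wells and 100% = 3 µM delta7-dafachronic acid wells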
hgDAF12 agonist: agonists of H. glycines DAF-12 nuclear receptor | HEK293 GAL4-hgDAF12 UAS-luciferase reporter, agonist luminescence; normalized to butyrate control | activation, % at 6.8 µM | 370,000 tested, 1.8% active | AID 687014;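 active = activation above a cutoff set at the mean of all screened compounds plus 3 SD, cut at about 10% in these data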;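 also: 0% = DMSO wells and 100% = sodium butyrate wells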
hcDAF12 agonist: H. contortus DAF-12 activation, primary screen | activation, % at 6.8 µM | AID 652067 | 370,000 tested, 1.4% active | HEK293 hcDAF-12 lit1-tk-luc reporter, luminescence; 0% DMSO, 100% Δ7-dafachronic acid;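 active = activation above the mean of all tested compounds plus 3 SD, cut at about 5.5% in these data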;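 also: 100% = response to 3 µM Δ7-dafachronic acid high control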
SMARCA2 act: activators of SMARCA2 function | MG213 cells, MMTV-luciferase reporter, dexamethasone, overnight | activation, % at 9.1 µM | 370,000 tested, 1% active; in the data active = activation above about 7.8%;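 also: 0% = vehicle wells and 100% = reference activator wells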
DAX1 inh-1: inhibits human nuclear receptor DAX1. AID 504766. 340,000 tested, 0.99% active. P51843. inhibition, % at 6.75 µM. HEK293 Gal4-DAX1 luciferase reporter, luminescence;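 active = inhibition above the mean over all tested compounds plus 3 SD, cut at about 4.2% in these data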;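 also: 0% = DAX1-transfected cells with DMSO and 100% = empty-vector control cells with DMSO; inhibition shows as a rise in luminescence from relieved DAX1 repression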
Target sequence (P51843 207-470 limits assumed): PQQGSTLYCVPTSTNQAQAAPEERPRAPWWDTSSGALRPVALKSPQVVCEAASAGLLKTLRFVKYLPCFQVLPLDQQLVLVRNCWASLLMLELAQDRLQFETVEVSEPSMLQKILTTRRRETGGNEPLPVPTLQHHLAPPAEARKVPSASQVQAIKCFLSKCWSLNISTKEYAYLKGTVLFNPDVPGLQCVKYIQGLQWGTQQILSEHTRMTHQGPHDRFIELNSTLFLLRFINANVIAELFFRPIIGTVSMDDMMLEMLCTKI
DAX1 inh-2: DAX1 (NR0B1) inhibition, primary screen. 370,000 tested, 1.1% active. inhibition, % at 6.8 µM. HEK293T StAR-luciferase reporter, SF-1/DAX-1 repression relief;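 active = inhibition above the mean over all tested compounds plus 3 SD, cut at about 3.6% in these data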;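 also: 0% = DAX-1 cells with DMSO and 100% = cells lacking DAX-1 with DMSO; higher inhibition means more luminescence from relief of DAX-1 repression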
* hit, by the source's call. In the library only some 4.8% were active in any assay of this set; here they are far more common.

For O=C(Cc1ccccc1)N/N=C/c1cccs1 the results were ssDAF-12 act -2, hgDAF12 agonist 3, hcDAF12 agonist -1, SMARCA2 act 0, DAX1 inh-1 0 and DAX1 inh-2 0.
Cc1cc(N/C=C/C(=O)c2ccc(Br)cc2)no1 was read as ssDAF-12 act 0, hgDAF12 agonist 4, hcDAF12 agonist 2, SMARCA2 act 4, DAX1 inh-1 0 and DAX1 inh-2 1.
`O=C(NCc1ccccc1Cl)C1CCN(C(=O)c2ccc(F)cc2)CC1` gave ssDAF-12 act -1, hgDAF12 agonist -4, hcDAF12 agonist -1, SMARCA2 act -3, DAX1 inh-1 1 and DAX1 inh-2 0.
O=C(O)CCC(=O)OCC1CCCCC1 was read as ssDAF-12 act -2, hgDAF12 agonist 3, hcDAF12 agonist -2, SMARCA2 act 5, DAX1 inh-1 0 and DAX1 inh-2 0.
For Nc1nc(SCn2nnc3ccccc3c2=O)n[nH]1 the results were ssDAF-12 act -2, hgDAF12 agonist -1, hcDAF12 agonist 1, SMARCA2 act -8, DAX1 inh-1 6.8* and DAX1 inh-2 1.
For Cc1ccc(O)c(N=Cc2cccs2)c1 the results were ssDAF-12 act 0, hgDAF12 agonist 9, hcDAF12 agonist 5.8*, SMARCA2 act 4, DAX1 inh-1 -1 and DAX1 inh-2 1.
CSc1nccc(N/N=C/c2ccccc2)n1 was read as ssDAF-12 act 0, hgDAF12 agonist 11*, hcDAF12 agonist 2, SMARCA2 act 1, DAX1 inh-1 5.1* and DAX1 inh-2 0.
Screening CN(C)CCCNc1nc(-c2ccc(Cl)cc2)nc2ccccc12 returned ssDAF-12 act 0, hgDAF12 agonist 2, hcDAF12 agonist 3, SMARCA2 act 1, DAX1 inh-1 1 and DAX1 inh-2 -1.
For Cc1c(C(=O)N2CCN(C(=O)c3ccccc3)CC2)oc2ccc(F)cc12 the results were ssDAF-12 act -1, hgDAF12 agonist 2, hcDAF12 agonist 0, SMARCA2 act -3, DAX1 inh-1 0 and DAX1 inh-2 0.
`NC(=O)CSc1nnc(-c2ccc(O)cc2)n1Cc1ccco1` gave ssDAF-12 act -1, hgDAF12 agonist 0, hcDAF12 agonist 0, SMARCA2 act -1, DAX1 inh-1 9.2* and DAX1 inh-2 0.
For COc1ccc(NC(=S)Nn2cnnc2)cc1OC the results were ssDAF-12 act -2, hgDAF12 agonist -3, hcDAF12 agonist 0, SMARCA2 act -4, DAX1 inh-1 6.4* and DAX1 inh-2 -1.
For O=c1[nH]ncc(NCCc2ccccc2)c1Cl the results were ssDAF-12 act -2, hgDAF12 agonist 3, hcDAF12 agonist -2, SMARCA2 act -2, DAX1 inh-1 -1 and DAX1 inh-2 0.
For CCN(c1cc(C)cc(C)c1)S(=O)(=O)c1nnc(NC(=O)c2ccco2)s1 the results were ssDAF-12 act -1, hgDAF12 agonist 0, hcDAF12 agonist -1, SMARCA2 act -3, DAX1 inh-1 0 and DAX1 inh-2 -1.
COc1ccc(N(CC(=O)Nc2ccccc2Cl)S(=O)(=O)c2ccc(C)cc2)cc1OC was read as ssDAF-12 act -2, hgDAF12 agonist -2, hcDAF12 agonist 0, SMARCA2 act -2, DAX1 inh-1 -1 and DAX1 inh-2 0.
Screening NC1=NN=C(c2ccc3c(c2)OCCO3)CS1 returned ssDAF-12 act -1, hgDAF12 agonist 13*, hcDAF12 agonist 3, SMARCA2 act 1, DAX1 inh-1 -1 and DAX1 inh-2 4.5*.
Screening OCc1c[nH]c2ccccc12 returned ssDAF-12 act 0, hgDAF12 agonist 2, hcDAF12 agonist 6.0*, SMARCA2 act -2, DAX1 inh-1 -1 and DAX1 inh-2 -2.
For Cc1cccn2c(=O)c3cc(C(=O)NCc4ccco4)c(=N)n(C4CCCCC4)c3nc12 the results were DAX1 inh-1 1.
CC(C)Cn1cnc2c1c(=O)n(CC(=O)N(C)C)c(=O)n2Cc1ccccc1 was read as ssDAF-12 act -1, hgDAF12 agonist 1, hcDAF12 agonist -1, SMARCA2 act -4, DAX1 inh-1 -1 and DAX1 inh-2 0.
COc1ccccc1NC(=O)c1ccc2nc(C)sc2c1 was read as ssDAF-12 act -1, hgDAF12 agonist 4, hcDAF12 agonist 0, SMARCA2 act 1, DAX1 inh-1 1 and DAX1 inh-2 0.
Screening CCC1(c2ccc(Cl)cc2)NC(=S)N(c2ccccc2)N1 (configuration not stated) returned ssDAF-12 act 1, hgDAF12 agonist 7, hcDAF12 agonist 5.7*, SMARCA2 act 1, DAX1 inh-1 0 and DAX1 inh-2 1.
C[C@]12C(=O)N(c3ccc(Br)cc3)C(=O)N1[C@H]1c3ccccc3OC[C@@H]1[C@H]2c1ccccc1 was read as ssDAF-12 act -1, hgDAF12 agonist 2, hcDAF12 agonist 5.8*, SMARCA2 act -1, DAX1 inh-1 0 and DAX1 inh-2 -1.
CCCCCn1c(=O)[nH]c2cc(C(=O)NC3CCN(Cc4ccccc4)CC3)ccc2c1=O was read as ssDAF-12 act -2, hgDAF12 agonist -3, hcDAF12 agonist -1, SMARCA2 act 0, DAX1 inh-1 6.5* and DAX1 inh-2 0.
For COc1ccc(C(=O)COC(=O)c2ccco2)cc1 the results were ssDAF-12 act 0, hgDAF12 agonist 10, hcDAF12 agonist 1, SMARCA2 act 8, DAX1 inh-1 2 and DAX1 inh-2 0.
Screening CC(=O)OCCN1c2ccccc2Sc2cnccc21 returned ssDAF-12 act -1, hgDAF12 agonist 11*, hcDAF12 agonist -2, SMARCA2 act 1, DAX1 inh-1 0 and DAX1 inh-2 0.
Screening CCn1c(CC(=O)Nc2ccc(F)cc2)nnc1SCC(=O)NC1CCCC1 returned ssDAF-12 act -1, hgDAF12 agonist -2, hcDAF12 agonist 1, SMARCA2 act 0, DAX1 inh-1 4.8* and DAX1 inh-2 0.
COc1cccc(CN2CCN(Cc3cccc(Oc4ccccc4)c3)CC2)c1OC was read as ssDAF-12 act 0, hgDAF12 agonist -1, hcDAF12 agonist 3, SMARCA2 act -3, DAX1 inh-1 1 and DAX1 inh-2 0.
Screening COc1ccc(O)cc1 returned ssDAF-12 act -1, hgDAF12 agonist 0, hcDAF12 agonist 0, SMARCA2 act -1, DAX1 inh-1 4.5* and DAX1 inh-2 0.
